Out of some 390,000 compounds screened, about 4,000 (1%) were called active. Not shown: some 4% with an inconclusive outcome. This excerpt belongs to a sample that is enriched for actives. A number with no mark means an inactive call. Calls come from the whole dose curve; as a rule, active = well fitted inhibition curve with a large enough effect; inconclusive = small, poorly fitted or top-dose-only effect; inactive = no such curve, though single readings can be large or run the other way.
molecular target: Thioredoxin reductase 1, cytoplasmic (Rattus norvegicus) (UniProt O89049); test: qHTS Assay for Inhibitors of Mammalian Selenoprotein Thioredoxin Reductase 1 (TrxR1): qHTS; details: recombinant rTrxR1, NADPH fluorescence consumption, selenite substrate; series mostly up to 114 µM; activity change, negative = inhibition: at the top concentration; note: nearly all actives have a fitted effect of over 65% in size
In short: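 Rat TrxR1 (90 nM in the dispensed reagent) was pre-reduced with 400 uM NADPH for 5 min at room temperature, then incubated with compound for 15 min. After 400 uM selenite was added, NADPH fluorescence (Ex 340/Em 450 nm) was followed for 8 min.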
% is set by controls: 0 for no effect and ±100 for the full control effect; potency is the fitted concentration of half-maximal effect.

Chain of Thioredoxin reductase 1, cytoplasmic (Rattus norvegicus) (O89049 whole entry, looked up): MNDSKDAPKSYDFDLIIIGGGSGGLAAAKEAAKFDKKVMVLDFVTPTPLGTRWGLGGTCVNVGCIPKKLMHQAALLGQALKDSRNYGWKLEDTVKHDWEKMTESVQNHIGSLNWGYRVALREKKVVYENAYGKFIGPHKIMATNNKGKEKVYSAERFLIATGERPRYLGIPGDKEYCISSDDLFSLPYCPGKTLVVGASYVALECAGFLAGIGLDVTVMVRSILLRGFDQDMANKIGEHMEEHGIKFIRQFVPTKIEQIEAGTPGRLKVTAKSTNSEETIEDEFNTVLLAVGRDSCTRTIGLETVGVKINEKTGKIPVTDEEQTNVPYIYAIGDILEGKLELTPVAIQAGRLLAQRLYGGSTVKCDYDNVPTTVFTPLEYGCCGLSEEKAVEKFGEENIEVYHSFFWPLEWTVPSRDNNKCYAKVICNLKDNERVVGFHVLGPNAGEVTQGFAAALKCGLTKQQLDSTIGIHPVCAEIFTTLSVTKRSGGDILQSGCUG

SMILES	activity change, negative = inhibition	Potency
O=C(c1ccc(Oc2ccc(Cl)cc2)c([N+](=O)[O-])c1)N1CCCC1	14.8%	–
COc1cc(OC)cc(C(=O)OCC(=O)Nc2sccc2C(N)=O)c1	15.1%	–
Cc1ccc(-c2c3c(=O)n(C)c(=O)n(C)c3cn2-n2cnnc2)cc1	–	50.1 µM (active)
Brc1ccc(C2=CC(c3ccco3)n3ncnc3N2)cc1 (stereo not drawn)	–	39.8 µM (active)
CCOC(=O)c1cnc2[nH]c3ccccc3n2c1=O	–	44.7 µM (active)
Clc1cccc(-c2nc3nc4ccccc4nc3n2Cc2ccco2)c1	–	7.94 µM (active)
CCOc1ccc(NCCC(=O)c2ccc3c(c2)OCO3)cc1	–	2.24 µM (active)
Cc1cccc(-c2nnc(SC(C)C(=O)Nc3ccccc3)n2C)c1 (stereo not drawn)	6.51%	–
CC(=O)N(CN1C(=O)C2C3C=CC(C3)C2C1=O)c1cccc(Cl)c1 (stereo not drawn)	9.83% [at 11.4 µM]	–
CCOC(=O)N1CCN(c2cc(C)c([N+](=O)[O-])cc2F)CC1	9.84% [at 57.1 µM]	–
COc1ccc(CN2C(=O)CC(Cc3ccc(C)cc3)C2=O)cc1OC (stereo not drawn)	-13.1%	–
Cc1cccc(CN2Cc3cccc4c3[C@H](C=CC4)CC2=S)c1	-7.23%	–
CCOC(=O)C1=C(NC(=S)NC(=O)c2ccccc2)c2ccccc2CC1(C)C	-24.4%	–
CN(C)S(=O)(=O)c1ccc(C(=O)N(Cc2cccnc2)c2nc3c(F)cc(F)cc3s2)cc1	1.57% [at 57.1 µM]	–
COc1ccc(N2C(=O)CSC23C(=O)N(Cc2cccc(F)c2)c2ccccc23)cc1Cl (stereo not drawn)	17.9%	–
COc1ccccc1N1CCN(C(=O)C2Cc3ccccc3CN2C(=O)c2ccco2)CC1 (stereo not drawn)	1.63%	–
Cc1ccc(C)c2sc(NC(=O)c3ccc(S(=O)(=O)N4CCCC4)cc3)nc12	29.7% [at 57.1 µM]	–
Cc1cccc(NC(=O)C2CCN(S(=O)(=O)c3c(C)noc3/C=C/c3ccco3)CC2)c1	-7.03%	–
Cc1nc2ccccn2c(=O)c1NC(=O)c1c(F)cccc1F	16.1% [at 57.1 µM]	–
Cn1cnc([N+](=O)[O-])c1Nc1ccccc1O	-11.4%	–
CN1CCN(C2(CNC(=O)COc3ccc(C(C)(C)C)cc3)CCCCC2)CC1	18.5%	–

SMILES	activity change, negative = inhibition	Potency
COc1cc(Cl)c(C)cc1NC(=O)CCc1nc2cccnc2n1Cc1cccs1	10.8%	–
O=C(/C=C/c1ccc(Cl)cc1Cl)c1cccnc1	–	4.47 µM (active)
O=C(Nc1ccc2nc(SCC(=O)N3CCCc4ccccc43)sc2c1)c1ccc(Cl)cc1	38.1%	–
O=C(CCC1N=C2c3ccccc3N=C(SCc3ccccc3F)N2C1=O)NCCc1ccccc1 (stereo not drawn)	6.07% [at 57.1 µM]	–
O=C1CN(Cc2ccccc2)S(=O)(=O)c2ccccc21	-21.6%	–
COC(=O)c1sc(NC(=O)COC(=O)C2CCC2)c(C(=O)OC)c1C	1.57%	–
CC1(C)CC(=O)C=C(NCc2ccncc2)C1	-12.2% [at 57.1 µM]	–
CCOc1cccc(NC(=O)CSc2ncc(-c3ccc(Cl)cc3)[nH]2)c1	3.45%	–
COc1ccc(C=C(C#N)C#N)c(CSc2ccccn2)c1	–	11.2 µM (active)
CNC(=O)NC(=O)CSc1nnc(-c2ccc(F)cc2)n1CC1CCCO1 (stereo not drawn)	22.1% [at 57.1 µM]	–
COc1ccc(CN2CCC(n3nccc3NC(=O)CCCc3ccccc3)CC2)cc1C	–	inactive
c1ccc(CSc2nnc(-c3ccco3)c(-c3ccco3)n2)cc1	–	2.51 µM (active)
O=C(O)c1ccccc1NC(=S)NC(NC(=O)c1ccccc1[N+](=O)[O-])C(Cl)(Cl)Cl (stereo not drawn)	-0.421%	–
O=C(Nc1nsc(-c2ccccc2)n1)c1ccncc1	12.5% [at 57.1 µM]	–
OC(CBr)CN1CCCCC1 (stereo not drawn)	-14.4%	–
Cc1csc(NCC(=O)c2c[nH]c3ccccc23)n1	–	inactive
COc1ccc2c(c1)CCc1c(C(=O)Nc3cc(C)ccc3O)noc1-2	24%	–
Cc1c(Cl)cccc1NC(=O)C1CCCN(c2ncnc3onc(C)c23)C1 (stereo not drawn)	8.7%	–
CCOC(=O)Nc1ccc2c(c1)N(C(=O)CCCl)c1ccccc1[S@]2=O	–	50.1 µM (active)
CC1(C)Cc2ccccc2-c2c[nH]c(=O)n21	3.99%	–
CCc1ccccc1NC(=O)CSc1nc(C)c(C(=O)Nc2ccccc2)c(-c2ccc(Cl)cc2)c1C#N	17.1%	–

SMILES	activity change, negative = inhibition	Potency
CC(C)CNC(=S)NNC(=O)c1nn(C)cc1Cl	-12.6% [at 57.1 µM]	–
Cc1ccc(C)c(Cn2c(CCCNC(=O)C3CCCCC3)nc3ccccc32)c1	2.37%	–
C[C@@H](NC(=O)OC(C)(C)C)c1nnc(S(=O)(=O)Cc2ccccc2)o1	–	0.316 µM (active)
CSc1n[nH]c(-c2ccco2)n1	11.5%	–
CN(C)c1ccc(/C=c2\[nH]c(=O)/c(=C/c3ccc(N(C)C)cc3)[nH]c2=O)cc1	9.58%	–
CC(C)(C)c1ccc(C(=O)C[N+]2(C)CCCc3ccccc32)cc1 (stereo not drawn)	7.97%	–
CCN1CCc2nc3sc(C(=O)Nc4ccccc4OC(F)(F)F)c(N)c3cc2C1	-1.24%	–
Cc1cc2c(cc3c(SCc4nc(-c5ccccc5)oc4C)nnc(C)n32)o1	6.82%	–
O=C(COc1ccccc1)OCc1cc(=O)n2nc(-c3cccs3)sc2n1	18% [at 57.1 µM]	–
C=C1C=C(C(F)F)n2ncc(C(=O)NCCc3ccccc3OC)c2N1	1.89%	–
CC(C)[C@@H](NC(=O)OC(C)(C)C)C(=O)NCC1CCC(C(=O)N[C@@H](Cc2ccccc2)C(=O)O)CC1 (stereo partly drawn)	17.4% [at 57.1 µM]	–
COc1ccccc1/C=C/c1nc(C#N)c(NC(C)c2ccccc2)o1 (stereo not drawn)	80.7%	–
O=C(COc1ccccc1C(=O)Nc1ccccc1)Nc1cccc(F)c1	21.1%	–
CCOc1cccc(CC(=O)N2CCc3c([nH]c4ccccc34)C2c2ccc(F)cc2)c1OCC (stereo not drawn)	38.1% [at 57.1 µM]	–
N#Cc1ccc[n+](CC(=O)c2ccc(F)cc2)c1	-15.1%	–
CCCCNc1ccc(-c2nc(-c3ccncc3)no2)cc1[N+](=O)[O-]	-3.02%	–
CCN(CC)/[N+]([O-])=N/OCOC(=O)Cc1c(C)n(C(=O)c2ccc(Cl)cc2)c2ccc(OC)cc12	13.3% [at 0.457 µM]	–
C/C(=N/Nc1nc(-c2ccccc2)c(CC(=O)O)s1)c1ccccc1	–	5.62 µM (active)
CCOC(=O)c1c(NC(=O)c2cc(CC)on2)sc(C(C)=O)c1C	1.81%	–
Cc1ccc(Cc2cnc(N)s2)o1	–	22.4 µM (active)
O=C(c1cnn2c1NC(=C1CC1)C=C2C(F)F)N1CCc2ccccc2C1	-19.6%	–
